Experiment [1] concerns the target Lysosomal acid glucosylceramidase (Homo sapiens) (UniProt P04062). Description: Glucocerebrosidase-p2 (AID 348; in the data active means potency below about 10 µM; further: potency means the concentration at half of the fitted maximal effect). The settings on record: purified GBA, blue fluorogenic substrate, 40 min. Summed up:
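Compounds titrated from 0.6 nM upwards against 0.2 nM enzyme in pH 5.9 citric acid/KH2PO4, taurocholate, tween-20; blue fluorogenic substrate 80 uM, 40 min room temperature, stopped and read Ex 365/Em 440 for AC50.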

The nature of experiment [2]: AP1 Signaling Pathway (AID 357; active means well fitted curve in either direction with a large enough effect, not every such curve was filed as active; further: on the % scale 0 is the no-effect control and ±100 the full control effect). The settings on record: ME-180 AP-1-bla reporter, EGF-induced, beta-lactamase ratio, 5 h; at 7.69 µM (top of the series) unless noted. The essentials: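 ME-180 cells with beta-lactamase reporter under AP-1 response element, stimulated with EC50 EGF; compounds tested in titration series, 5 h at 37 °C. CCF4 substrate added 2.5 h at room temperature; 460/530 nm emission ratio gave %activity and AC50.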

Experiment [3] is described as follows: Stat Signaling Pathway (AID 446; active means well fitted curve in either direction with a large enough effect, not every such curve was filed as active;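 further: ME-180 cervical cancer cells given 40 pM IL-6 alongside compound; SIE-controlled beta-lactamase reporter measured as 460/530 nm FRET emission ratio; on the % scale 0 is the no-effect control and ±100 the full control effect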). The settings on record: ME-180 SIE beta-lactamase reporter, IL-6 stimulated, 5 h; at 7.69 µM (top of the series) unless noted. The essentials: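 Reporter line: ME-180 cervical carcinoma, SIE-beta-lactamase. Treatment: compound with 40 pM IL-6, 5 hrs, 37 C, in low-serum OPTI-MEM with 10 mM HEPES pH 7.3. Detection: 460/530 nm fluorescence.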

The target of experiment [4] is Glucocorticoid receptor (Homo sapiens) (UniProt P04150). Briefly: GR-EFC Redistribution (AID 451; calls by dose curve; further: potency means the concentration at half of the fitted maximal effect). The settings on record: CHO-K1 GR-EFC translocation, beta-gal luminescence, 2 h. The essentials:
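CHO-K1 cells stably expressing nuclear-localized β-gal enzyme acceptor and GR fused C-terminally to the enzyme donor fragment; ligand-driven nuclear translocation restores β-gal by complementation. Compounds titrated up to 46 uM final, 2 h at 37 °C; luminescence read.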

Experiment [5] addresses Mitogen-activated protein kinase 10 (Mus musculus) (UniProt Q61831). Briefly: JNK3 AlphaScreen Assay (AID 530; active means well fitted curve in either direction with a large enough effect, not every such curve was filed as active;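 further: kinase came from lysate of stimulated human HepG2 cells; on the % scale 0 is the no-effect control and ±100 the full control effect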). The settings on record: JNK3 lysate, c-Jun phosphorylation; series mostly up to 57.1 µM. Summed up: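 JNK3 came from HepG2 lysates pre-activated with IL-1beta and TNF-alpha and phosphorylated biotinylated GST-cJun (1-79) at 10 uM ATP, pH 7.6, room temperature. Compounds were titrated. AlphaScreen signal used anti-phospho-cJun (Ser73) antibody.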

Experiment [6] deals with 3',5'-cyclic-AMP phosphodiesterase 4B (Homo sapiens) (UniProt Q07343). Briefly: qHTS Assay for Inhibitors of PDE-IV (AID 607; active means well fitted activation curve with a large enough effect in the main read-out, with a control signal flat, not every such curve was filed as active; further: % of control where 0% means no effect). The settings on record: HEK293 ACTOne CNG channel cells, membrane potential fluorescence; series mostly up to 22.9 µM. The essentials: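 Cell-based read-out of cAMP via a modified cyclic nucleotide-gated channel and membrane potential dye (535/590 nm) in HEK293 cells expressing PDE4 endogenously. Compounds tested up to 22.9 uM final; 100 uM RO 20-1724 reference.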

Experiment [7] in a line: Primary qHTS for small molecule stabilizers of the endoplasmic reticulum resident proteome: Secreted ER Calcium Modulated Protein (SERCaMP) assay (AID 1508630). Further: on the % scale 0 is the no-effect control and ±100 the full control effect. The settings on record: SH-SY5Y GLuc-SERCaMP (Gaussia luciferase released on ER calcium loss) secretion, thapsigargin, luminescence; series mostly up to 38.4 µM. The essentials:
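GLuc-SERCaMP-expressing SH-SY5Y cells, pretreated 16 h with compound, are challenged with thapsigargin to empty ER calcium stores; after 4 h, coelenterazine is added directly to the medium and luminescence is imaged.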

The nature of experiment [8]: NFAT Signaling Pathway (AID 444; active means well fitted curve in either direction with a large enough effect, not every such curve was filed as active). The settings on record: Jurkat NFAT-bla M1, carbachol, beta-lactamase ratio, 5 h; at 7.69 µM (top of the series) unless noted. The essentials: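 Jurkat cells carrying an NFAT-driven β-lactamase reporter and co-transfected muscarinic M1 receptor were treated with compound plus carbachol (1 uM final, an EC50 level) for 5 h at 37 °C. CCF4 loading followed for 1 h at RT; 460/530 nm ratio gave %activity.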

Experiment [9] concerns the target Glucocorticoid receptor (Homo sapiens) (UniProt P04150). Description: GR-GFP Redistribution (AID 450;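 active means compounds whose dose series gives a full or clear partial fitted curve of increased nuclear translocation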; further: potency means the concentration at half of the fitted maximal effect). The settings on record: U2OS GR-GFP nuclear translocation, laser cytometry, 2 h.
The target of experiment [10] is Cytochrome P450 3A4 (Homo sapiens) (UniProt P08684). Briefly: qHTS Assay for Activators of Cytochrome P450 3A4 (AID 885). Further: nearly all actives have a fitted effect of over 65% in size. The following applies: recombinant CYP3A4, Luciferin-PPXE luminescence, 60 min; series mostly up to 57.1 µM. Summed up:
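Signal was normalized against complete inhibition by 57 uM ketoconazole. The reaction used 20nM CYP3A4 with 25uM Luciferin-PPXE, 10-min compound preincubation and a 60-min NADPH-supported step at RT.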

In experiment [11] the target is Cytochrome P450 2C9 (Homo sapiens) (UniProt P11712). Briefly: qHTS Assay for Inhibitors and Substrates of Cytochrome P450 2C9 (AID 883). Further: on the % scale 0 is the no-effect control and ±100 the full control effect; nearly all actives have a fitted effect of over 60% in size. The following applies: recombinant CYP2C9, luciferin-H luminescence, 60 min; series mostly up to 57.1 µM. Summed up: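 A luminogenic readout tracked human CYP2C9 (10nM) converting deoxyluciferin (100uM, at KM) in 25mM KPO4 during 60 min at 37C with regenerated NADPH. Values normalized to 57uM sulphaphenazole as complete inhibition.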

Experiment [12] in a line: Confirmation and Secondary Assay for Modulators of Hemoglobin Beta Chain Splicing at IVS2 705 locus (AID 930).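 Further: HeLa cells stably expressing the EGFP-705 splicing reporter; GFP fluorescence per well restored by corrected splicing of the IVS2-705 intron in EGFP; % of control where 0% means no effect.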 The following applies: HeLa EGFP-705 splicing reporter, GFP fluorescence, 48 h; series mostly up to 38.3 µM. Summed up:
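Secondary splice-site specificity test uses HeLa expressing CMV-driven EGFP interrupted by IVS2-705; cells were treated 2 days at 37C with 500 nM antisense PNA as positive control.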

Experiment [13] concerns the target Ubiquitin carboxyl-terminal hydrolase 1 (Homo sapiens) (UniProt O94782). Briefly: Inhibitors of USP1/UAF1: Pilot qHTS (AID 504865).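 Further: rhodamine fluorescence freed from ubiquitin-rhodamine substrate followed over time; top concentration of the series differs between compounds; on the % scale 0 is the no-effect control and ±100 the full control effect; nearly all actives have a fitted effect of over 35% in size.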 The following applies: purified USP1/UAF1, Ub-rhodamine cleavage fluorescence; series mostly up to 54.9 µM. Summed up: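 Deubiquitinase activity followed as kinetic rhodamine fluorescence release from 150 nM Ub-Rho. 1 nM USP1/UAF1 with compound, after 15 min room-temperature preincubation, in HEPES pH 7.8 buffer containing TCEP, EDTA, BSA and Tween-20.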

Experiment [14] addresses Cytochrome P450 2D6 (Homo sapiens) (UniProt P10635). Description: qHTS Assay for Inhibitors and Substrates of Cytochrome P450 2D6 (AID 891). Further: potency means the concentration at half of the fitted maximal effect; nearly all actives have a fitted effect of over 60% in size. The settings on record: recombinant CYP2D6, luciferin-ME EGE luminescence; series mostly up to 57.1 µM. The essentials:
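Human CYP2D6 (5 nM) with 30 uM Luciferin-ME EGE (at Km) in 100 mM KPO4, compound preincubated 10 min, then NADPH regeneration system for 60 min at room temperature. Luciferin read by luminescence; normalized to 1.43 uM quinidine.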

In experiment [15] the target is Cytochrome P450 2C19 (Homo sapiens) (UniProt P33261). Briefly: qHTS Assay for Inhibitors and Substrates of Cytochrome P450 2C19 (AID 899). Further: nearly all actives have a fitted effect of over 60% in size. Further: potency means the concentration at half of the fitted maximal effect. The settings on record: recombinant CYP2C19, luciferin-H EGE luminescence; series mostly up to 57.1 µM. Summed up: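 NADPH-dependent conversion of Luciferin-H EGE (10uM, at KM) by 5nM enzyme in 50mM KPO4, 60 min at 37C following 10 min compound preincubation. Stopped with luciferin detection buffer; luminescence read after 20 min.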

Experiment [16] has as its target Cytochrome P450 1A2 (Homo sapiens) (UniProt P05177). Description: p450-cyp1a2 (AID 410; calls by dose curve; further: potency means the concentration at half of the fitted maximal effect). The settings on record: recombinant CYP1A2, luciferin-ME demethylation, luminescence; series mostly up to 57 µM. The essentials:
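Human CYP1A2 (20nM) demethylated Luciferin-ME at its Km (100uM) in 100mM KPO4. After 10 min compound preincubation, NADPH regeneration ran the reaction 60 min at room temperature. Luciferin was read by luminescence, normalized to 57 uM furafylline.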

Experiment [17] is described as follows: qHTS Assay for Identification of Small Molecule Agonists for Hypoxia Response Element Signaling Pathway (AID 914; active means well fitted activation curve with a large enough effect in the signal ratio, with a control signal flat, not every such curve was filed as active; the % refers to the signal ratio; further: potency means the concentration at half of the fitted maximal effect). The following applies: ME-180 (cervical carcinoma) HRE-bla reporter, beta-lactamase ratio, CoCl2, 17 h; activation: hits give high values. Summed up: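 qHTS titration; ME-180 HRE-bla cells; EC50 CoCl2 co-treatment, 17 h at 37 degrees Celsius; CCF4 dye, ex 405nm, em 460nm and 530nm; %Activity from ratio; AC50.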

Unmarked numbers belong to inactive results. Records with an inconclusive call do not appear. The source made the active and inactive calls. Unless noted, the call rests on the fitted dose curve; in most records, active means well fitted curve in the direction sought with a large enough effect; inconclusive means small, poorly fitted or top-dose-only effect, or another doubt; inactive means no such curve, though single readings can be large; an effect the other way counts as inactive or inconclusive.

Sequence of Cytochrome P450 3A4 (Homo sapiens) (P08684 whole entry, looked up): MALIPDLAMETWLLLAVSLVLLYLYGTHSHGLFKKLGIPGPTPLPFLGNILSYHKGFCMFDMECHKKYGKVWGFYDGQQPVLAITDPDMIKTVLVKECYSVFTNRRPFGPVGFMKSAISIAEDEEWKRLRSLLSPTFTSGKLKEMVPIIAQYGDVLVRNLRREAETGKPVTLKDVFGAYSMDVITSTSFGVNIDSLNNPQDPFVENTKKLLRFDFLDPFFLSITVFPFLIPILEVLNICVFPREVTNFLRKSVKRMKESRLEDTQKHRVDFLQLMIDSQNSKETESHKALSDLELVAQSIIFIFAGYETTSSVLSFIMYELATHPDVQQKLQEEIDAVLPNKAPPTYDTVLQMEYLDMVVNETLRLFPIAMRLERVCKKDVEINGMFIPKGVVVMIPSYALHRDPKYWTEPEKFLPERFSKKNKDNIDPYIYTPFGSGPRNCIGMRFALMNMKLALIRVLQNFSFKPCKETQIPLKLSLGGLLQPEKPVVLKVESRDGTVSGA
Sequence of Lysosomal acid glucosylceramidase (Homo sapiens) (P04062 whole entry, looked up): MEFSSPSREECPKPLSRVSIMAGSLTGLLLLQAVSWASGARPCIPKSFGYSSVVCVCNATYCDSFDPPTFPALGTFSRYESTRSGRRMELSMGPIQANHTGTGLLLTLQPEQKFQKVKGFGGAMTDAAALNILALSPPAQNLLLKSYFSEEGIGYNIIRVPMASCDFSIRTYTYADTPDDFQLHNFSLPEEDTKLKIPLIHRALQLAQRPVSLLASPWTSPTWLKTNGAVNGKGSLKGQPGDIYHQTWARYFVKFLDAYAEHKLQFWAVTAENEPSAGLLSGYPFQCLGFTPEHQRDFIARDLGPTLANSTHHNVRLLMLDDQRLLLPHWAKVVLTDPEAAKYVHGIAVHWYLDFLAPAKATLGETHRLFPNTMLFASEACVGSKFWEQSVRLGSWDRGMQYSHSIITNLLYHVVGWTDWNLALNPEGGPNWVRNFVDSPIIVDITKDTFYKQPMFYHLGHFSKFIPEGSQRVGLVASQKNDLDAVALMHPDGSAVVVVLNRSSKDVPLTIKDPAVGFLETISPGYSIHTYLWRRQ
Sequence of 3',5'-cyclic-AMP phosphodiesterase 4B (Homo sapiens) (Q07343 whole entry, looked up): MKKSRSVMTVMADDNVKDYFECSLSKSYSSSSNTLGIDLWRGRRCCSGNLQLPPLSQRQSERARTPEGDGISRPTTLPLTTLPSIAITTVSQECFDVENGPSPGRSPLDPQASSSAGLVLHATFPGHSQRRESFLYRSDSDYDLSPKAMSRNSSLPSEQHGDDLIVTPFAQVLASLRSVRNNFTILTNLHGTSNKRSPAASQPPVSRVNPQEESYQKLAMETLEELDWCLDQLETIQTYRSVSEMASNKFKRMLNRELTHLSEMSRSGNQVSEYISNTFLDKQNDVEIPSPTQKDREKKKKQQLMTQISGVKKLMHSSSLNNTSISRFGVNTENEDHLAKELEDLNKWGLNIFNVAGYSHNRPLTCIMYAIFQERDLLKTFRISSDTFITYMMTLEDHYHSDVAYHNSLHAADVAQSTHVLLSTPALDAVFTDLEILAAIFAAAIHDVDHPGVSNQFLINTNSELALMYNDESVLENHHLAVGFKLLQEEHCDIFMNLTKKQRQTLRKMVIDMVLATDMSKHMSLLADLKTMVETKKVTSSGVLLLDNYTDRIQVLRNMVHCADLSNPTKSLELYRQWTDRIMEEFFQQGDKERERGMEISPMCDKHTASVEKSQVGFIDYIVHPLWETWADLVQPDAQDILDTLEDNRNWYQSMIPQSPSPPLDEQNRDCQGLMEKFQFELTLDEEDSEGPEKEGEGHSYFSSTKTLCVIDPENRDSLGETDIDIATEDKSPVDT
Sequence of Cytochrome P450 1A2 (Homo sapiens) (P05177 whole entry, looked up): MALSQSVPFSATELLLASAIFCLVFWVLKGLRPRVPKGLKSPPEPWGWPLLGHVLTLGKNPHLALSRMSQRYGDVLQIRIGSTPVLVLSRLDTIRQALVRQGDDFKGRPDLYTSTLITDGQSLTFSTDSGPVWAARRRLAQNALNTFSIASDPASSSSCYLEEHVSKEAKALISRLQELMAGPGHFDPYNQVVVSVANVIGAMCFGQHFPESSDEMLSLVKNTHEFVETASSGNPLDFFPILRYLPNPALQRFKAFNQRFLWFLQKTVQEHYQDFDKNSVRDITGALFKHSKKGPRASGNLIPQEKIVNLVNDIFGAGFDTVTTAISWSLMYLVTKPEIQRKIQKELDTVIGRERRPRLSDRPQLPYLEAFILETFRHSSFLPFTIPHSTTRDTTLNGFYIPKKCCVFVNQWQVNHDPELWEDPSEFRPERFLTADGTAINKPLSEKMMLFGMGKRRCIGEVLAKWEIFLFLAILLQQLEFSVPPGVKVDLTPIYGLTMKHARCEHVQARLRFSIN
Sequence of Glucocorticoid receptor (Homo sapiens) (P04150 whole entry, looked up, the tested form may be a part): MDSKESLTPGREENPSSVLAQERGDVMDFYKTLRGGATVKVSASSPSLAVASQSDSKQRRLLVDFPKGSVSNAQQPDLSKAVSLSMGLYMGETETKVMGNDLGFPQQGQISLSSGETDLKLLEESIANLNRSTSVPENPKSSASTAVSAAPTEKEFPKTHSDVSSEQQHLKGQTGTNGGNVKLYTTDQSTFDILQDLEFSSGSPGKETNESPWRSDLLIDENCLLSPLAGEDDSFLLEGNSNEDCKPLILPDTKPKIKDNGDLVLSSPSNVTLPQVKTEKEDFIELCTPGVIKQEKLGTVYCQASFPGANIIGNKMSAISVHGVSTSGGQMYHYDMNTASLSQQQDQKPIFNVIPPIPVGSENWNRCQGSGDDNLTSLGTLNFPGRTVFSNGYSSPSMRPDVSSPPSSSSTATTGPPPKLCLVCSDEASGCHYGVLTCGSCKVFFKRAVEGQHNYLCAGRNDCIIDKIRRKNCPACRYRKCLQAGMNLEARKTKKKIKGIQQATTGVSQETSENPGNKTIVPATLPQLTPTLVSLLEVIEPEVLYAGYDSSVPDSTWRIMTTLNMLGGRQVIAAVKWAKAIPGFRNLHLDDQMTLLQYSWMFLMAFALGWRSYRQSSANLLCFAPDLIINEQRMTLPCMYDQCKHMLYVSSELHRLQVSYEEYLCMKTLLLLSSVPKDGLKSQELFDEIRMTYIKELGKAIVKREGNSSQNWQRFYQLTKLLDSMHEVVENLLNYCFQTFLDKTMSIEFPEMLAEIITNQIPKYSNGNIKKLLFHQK
Sequence of Cytochrome P450 2C9 (Homo sapiens) (P11712 whole entry, looked up): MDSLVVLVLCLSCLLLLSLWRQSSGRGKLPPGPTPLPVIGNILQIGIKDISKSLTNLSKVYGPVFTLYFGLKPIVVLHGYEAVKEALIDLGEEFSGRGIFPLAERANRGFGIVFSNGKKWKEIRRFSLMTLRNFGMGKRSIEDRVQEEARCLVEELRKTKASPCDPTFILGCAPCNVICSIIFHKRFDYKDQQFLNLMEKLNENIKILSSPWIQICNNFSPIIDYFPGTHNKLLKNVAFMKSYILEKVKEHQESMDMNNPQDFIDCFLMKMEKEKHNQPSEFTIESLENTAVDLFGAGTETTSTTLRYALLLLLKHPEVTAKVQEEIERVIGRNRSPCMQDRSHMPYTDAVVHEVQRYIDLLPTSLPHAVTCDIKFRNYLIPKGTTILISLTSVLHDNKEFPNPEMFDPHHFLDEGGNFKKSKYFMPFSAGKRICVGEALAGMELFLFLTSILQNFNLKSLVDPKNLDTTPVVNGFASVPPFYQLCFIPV
Sequence of Cytochrome P450 2C19 (Homo sapiens) (P33261 whole entry, looked up): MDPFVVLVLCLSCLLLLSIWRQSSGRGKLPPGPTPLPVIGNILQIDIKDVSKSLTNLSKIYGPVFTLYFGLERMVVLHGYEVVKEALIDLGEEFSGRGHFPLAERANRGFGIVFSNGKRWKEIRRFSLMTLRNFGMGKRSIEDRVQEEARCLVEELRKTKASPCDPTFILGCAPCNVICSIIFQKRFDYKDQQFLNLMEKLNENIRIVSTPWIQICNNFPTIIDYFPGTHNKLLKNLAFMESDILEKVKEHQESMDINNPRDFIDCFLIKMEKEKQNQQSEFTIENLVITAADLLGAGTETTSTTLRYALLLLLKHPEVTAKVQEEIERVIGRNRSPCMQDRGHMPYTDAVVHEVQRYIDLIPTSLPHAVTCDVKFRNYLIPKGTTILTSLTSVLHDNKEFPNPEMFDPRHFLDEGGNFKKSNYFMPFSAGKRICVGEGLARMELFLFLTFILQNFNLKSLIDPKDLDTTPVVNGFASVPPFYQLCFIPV
Sequence of Ubiquitin carboxyl-terminal hydrolase 1 (Homo sapiens) (O94782 whole entry, looked up): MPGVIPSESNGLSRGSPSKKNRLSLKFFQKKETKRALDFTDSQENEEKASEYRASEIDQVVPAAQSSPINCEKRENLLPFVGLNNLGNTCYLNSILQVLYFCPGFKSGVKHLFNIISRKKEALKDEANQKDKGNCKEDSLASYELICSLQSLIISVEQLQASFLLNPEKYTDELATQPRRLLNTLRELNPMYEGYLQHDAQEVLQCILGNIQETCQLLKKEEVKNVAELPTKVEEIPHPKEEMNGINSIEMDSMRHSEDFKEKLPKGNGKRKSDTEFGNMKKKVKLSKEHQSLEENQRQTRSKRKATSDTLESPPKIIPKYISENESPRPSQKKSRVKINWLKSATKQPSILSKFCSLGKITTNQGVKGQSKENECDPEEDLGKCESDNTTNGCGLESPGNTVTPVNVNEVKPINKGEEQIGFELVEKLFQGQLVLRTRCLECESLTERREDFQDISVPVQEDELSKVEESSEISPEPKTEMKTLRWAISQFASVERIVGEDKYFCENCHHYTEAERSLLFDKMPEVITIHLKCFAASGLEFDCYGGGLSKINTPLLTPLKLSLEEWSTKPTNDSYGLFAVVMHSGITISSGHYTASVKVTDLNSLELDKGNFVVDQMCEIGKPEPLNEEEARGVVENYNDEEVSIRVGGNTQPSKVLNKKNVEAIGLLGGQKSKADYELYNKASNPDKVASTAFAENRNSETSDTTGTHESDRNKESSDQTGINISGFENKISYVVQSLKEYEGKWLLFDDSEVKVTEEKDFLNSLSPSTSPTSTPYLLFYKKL

In the case of `O=C(Oc1ccccc1)N1CCC[C@@]2(CCN(c3ccccc3)C2)C1`, the Potency was more than 11.4 µM in experiment [1] and more than 46 µM in [4]. For the same compound, the activity change, negative = inhibition in [2] was -15.6%. In experiment [3], the activity, negative = inhibition was -1.51%. Moreover, the Potency result in [5] and in experiment [6] was “inactive” in each case. Also, in experiment [7], the outcome was inactive.
`COCCn1c(=O)c(-c2cccs2)nc2cnc(OCc3ccccc3)nc21`: the Potency in [1] is more than 11.4 µM; in [9], more than 9.22 µM; in [4], more than 46 µM. The activity change, negative = inhibition in experiment [2] was 2.42%; in [8], 4.34%. For the same compound, the Potency entry in experiment [5] and in experiment [10] was “inactive” throughout. Also, the outcome in experiment [7] was inactive.
Consider `COc1cccc(Cn2c(=O)c(-c3cccs3)nc3cnc(N4CCN(C)CC4)nc32)c1`, for which the Potency entry in [11] is “inactive”.
`COc1ccc(CNc2nc(-c3ccccc3CN(C)C)nc3ccccc23)c(OC)c1`: the activity change, negative = inhibition in experiment [11] is 25.6% [at 2.29 µM]. Moreover, in [12], the compound was called inactive. Further, in experiment [13], the Potency result is “inactive”.
Consider `O=S(=O)(c1ccccc1)N1CCC[C@@]2(CCN(C(c3ccccc3)c3ccccc3)C2)C1`, for which the Potency in [14] is 0.631 µM (active).
Take `COc1ncc2nc(C)c(=O)n(CCC#N)c2n1`: in [15], the Potency entry was “inactive”.
Consider `Cc1cccc(CNc2cc(-c3ccc(N(C)C)cc3)ncn2)c1`, for which the Potency in [15] was 3.16 µM (active). Moreover, the outcome in experiment [12] was inactive.
`CCNc1ncc2nc(-c3cc(F)cc(F)c3)c(=O)n(Cc3cccs3)c2n1`: the Potency in [1] was more than 11.4 µM; in [16], 5.01 µM (active); in experiment [9], more than 9.22 µM; in experiment [4], more than 46 µM; in experiment [17], 0.794 µM (active). Moreover, in [3], the activity, negative = inhibition is 135% [activator] (active). Also, the Potency result in experiment [5] and in experiment [10] was “inactive” each time. Moreover, in experiment [7], the outcome was inactive.
`O=C(c1cccc(F)c1)N1CCC2(CCCN(Cc3nccs3)C2)CC1`: the Potency in [1] is more than 11.4 µM; in experiment [4], more than 46 µM. The Potency entry in experiment [16], in [5], in experiment [6] and in experiment [10] was “inactive” in each case. Moreover, the activity, negative = inhibition in experiment [3] was 5.18%. The outcome in experiment [7] was inactive.
Consider `COc1ccc(-n2c(=O)c(-c3cc(F)cc(F)c3)nc3cnc(N4CCNCC4)nc32)cc1`, for which the Potency was more than 11.4 µM in experiment [1]; 12.6 µM (active) in experiment [16]; more than 9.22 µM in [9]; more than 46 µM in experiment [4]; 3.16 µM (active) in experiment [17]. In addition, the Potency entry in experiment [5], in experiment [6] and in experiment [10] was “inactive” in each case. In addition, the result in [7] was inactive.

These data come from PubChem BioAssay (NCATS).
